Experiments:
Test in all cases: PBM binding z-score (relative to random genomic background probes); higher = stronger binding; sequences stand for … in GC…GCGATTGACAGCGTAGAATGAAGG
[1] = test system: PPARg:RXRa DBDmut IVT, anti-RXR (DBD mutation: RXRa K156A/R161A, NR concentration 270 nM, RXRa partner concentration 90 nM)
Procedure, shortened: (§1)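 Custom Agilent 4×180K protein-binding microarrays carried double-stranded probes. Their 34-nt variable regions held direct-repeat seeds, single-nucleotide variants, half-site ablations and random human genomic background sequences. Arrays were incubated 1 h with ligand-free nuclear receptor dimers in PBS pH 7.4, 2% milk, 0.02% Triton X-100, 1 mM DTT, 0.2 mg/mL BSA and 0.4 mg/ml salmon testes DNA. Antibodies against each partner (one per run) detected binding, and scanned fluorescence was regression-normalized. Binding z-scores use random background probes as reference.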

[2] = test system: PPARg:RXRa IVT, anti-PPARg (NR concentration 270 nM, RXRa partner concentration 90 nM)
Procedure, shortened: as §1

[3] = test system: PPARg DBDmut:RXRa IVT, anti-PPARg (DBD mutation: PPARg1 K132A/R137A, NR concentration 270 nM, RXRa partner concentration 90 nM)
Procedure, shortened: as §1

[4] = test system: PPARg DBDmut IVT, anti-PPARg (DBD mutation: PPARg1 K132A/R137A, NR concentration 270 nM)
Procedure, shortened: as §1

[5] = test system: PPARg homodimer (NR concentration 180 nM)
Procedure, shortened: as §1

[6] = test system: PXR:RXRa (NR concentration 270 nM, RXRa partner concentration 90 nM)
Procedure, shortened: as §1

[7] = test system: PXR homodimer (NR concentration 270 nM)
Procedure, shortened: as §1

[8] = test system: RARa:RXR (NR concentration 270 nM, RXRa partner concentration 90 nM)
Procedure, shortened: as §1

[9] = test system: RARa homodimer (NR concentration 270 nM)
Procedure, shortened: as §1

[10] = test system: RARb:RXRa (NR concentration 270 nM, RXRa partner concentration 90 nM)
Procedure, shortened: as §1

[11] = test system: RARb homodimer (NR concentration 270 nM)
Procedure, shortened: as §1

[12] = test system: RARg:RXRa (NR concentration 270 nM, RXRa partner concentration 90 nM)
Procedure, shortened: as §1

[13] = test system: RARg homodimer (NR concentration 270 nM)
Procedure, shortened: as §1

[14] = test system: RXRa DBDmut IVT, anti-RXR (DBD mutation: RXRa K156A/R161A, NR concentration 90 nM)
Procedure, shortened: as §1

[15] = test system: RXRa homodimer (NR concentration 180 nM)
Procedure, shortened: as §1

[16] = test system: THRa:RXRa (NR concentration 90 nM, RXRa partner concentration 90 nM)
Procedure, shortened: as §1

[17] = test system: THRa homodimer (NR concentration 90 nM)
Procedure, shortened: as §1

[18] = test system: VDR:RXRa (NR concentration 270 nM, RXRa partner concentration 90 nM)
Procedure, shortened: as §1

[19] = test system: VDR homodimer (NR concentration 270 nM)
Procedure, shortened: as §1

| Sequence | PBM binding z-score [1] | PBM binding z-score [2] | PBM binding z-score [3] | PBM binding z-score [4] | PBM binding z-score [5] | PBM binding z-score [6] | PBM binding z-score [7] | PBM binding z-score [8] | PBM binding z-score [9] | PBM binding z-score [10] | PBM binding z-score [11] | PBM binding z-score [12] | PBM binding z-score [13] | PBM binding z-score [14] | PBM binding z-score [15] | PBM binding z-score [16] | PBM binding z-score [17] | PBM binding z-score [18] | PBM binding z-score [19] |
| --- | --- | --- | --- | --- | --- | --- | --- | --- | --- | --- | --- | --- | --- | --- | --- | --- | --- | --- | --- |
| AATACAGTGTCACTAGGCCAGAGTAGGTACGAAT | 1.71 | 3.04 | 0.806 | 0.257 | 0.169 | -0.342 | -0.144 | -0.182 | -0.0529 | 1.06 | 0.565 | 0.553 | 0.864 | 0.0246 | 0.185 | 0.145 | -0.314 | -0.0369 | 0.0225 |
| TCATATATGTAAACAGGTGAAAGTCCGTAAGTTA | 2.85 | 1.7 | 1.25 | 1.22 | 0.985 | 1.08 | 0.358 | 1.24 | 0.262 | 0.572 | 0.609 | 0.551 | 0.376 | 1.85 | 0.989 | 0.84 | 0.27 | 1.31 | 0.413 |
| CGTCCAGGGTCAAAGGTCAGTGAAGAGATGACGG | 2.45 | 5.28 | 0.657 | 0.0677 | 3.17 | 6.94 | 0.868 | 8.37 | 1.58 | 5.63 | 5.11 | 8.3 | 7 | 2.98 | 9.93 | 4.54 | 1.48 | 6.53 | 3.04 |
| CGAACTAGGTCATCCTGGACAGTGAATACATTGA | 8.23 | 8.04 | 1.58 | 0.831 | 1.83 | 1.3 | -0.0548 | 2.02 | 0.627 | 3.58 | 2.86 | 3.82 | 4.56 | 2.37 | 2.67 | 2.89 | 1.35 | 2.56 | 1.5 |
| GCTGCTAGGTCAGCTGATGGTCAGCTAAAGCTCG | 3.51 | 2.35 | -1.32 | -1.88 | 0.56 | -0.015 | -1.12 | 0.983 | -1.22 | 3.57 | 2.88 | 3.97 | 4.38 | 0.423 | 0.813 | 1.83 | -0.0581 | -0.126 | -1.09 |
| GCATATAGGTAATACAAGTTGAAAGTCCGATTGT | 4.35 | 2.61 | 1.06 | 0.954 | 0.423 | 0.787 | 0.733 | 0.761 | 0.554 | 0.148 | 0.185 | 0.232 | 0.481 | 0.331 | 0.404 | 1.76 | -0.418 | 0.409 | 0.193 |
| TCATATAGGTAAACAGGTGAAAATCCGTAAGTTA | 4.38 | 4.3 | 1.27 | 0.925 | 1.28 | 1.18 | 0.297 | 1.4 | 1.83 | 0.846 | 0.649 | 0.838 | 0.551 | 1.57 | 1.52 | 0.866 | 0.391 | 1.39 | 0.265 |
| CCTACTGGGCCAAGGTCATTGTTCAGTCAAAGCA | 3.1 | 4.53 | 1.57 | -0.159 | 3.54 | 3.62 | 1.49 | 3.79 | -0.126 | 3.25 | 3.27 | 3.46 | 2.71 | 1.59 | 2.91 | 3.45 | 2.72 | 3.15 | 3.17 |
| CAAACTAGGTCAAGAGTTCAAAGTCCGCTTCCCG | 8.53 | 8.57 | 5.05 | 5.84 | 7.86 | 6.27 | 10.5 | 6.61 | 2.65 | 4.74 | 4.97 | 7.16 | 6.48 | 3.87 | 5.58 | 3.33 | 1.28 | 6.21 | 7.25 |
| TCATATAGGTAAAGGTGATAGTCGAACGATATGA | 3.45 | 3.38 | 1.17 | 1.36 | 0.694 | 0.398 | 0.262 | 0.569 | 0.68 | 1.09 | 0.45 | 0.866 | 0.944 | 0.699 | 1.19 | 0.353 | -0.589 | 0.559 | -0.591 |
| CCTTACGGGTCACTCCAGGTAATAGCATCGGAGT | 2.28 | 3.72 | 0.64 | 0.618 | 2.25 | 3.63 | 0.169 | 3.88 | 0.163 | 3.72 | 2.75 | 4.2 | 4.02 | 1.48 | 4.32 | 4.97 | 0.347 | 3.08 | 1.19 |
| CAGCCTAGGTCAGGTCCAGTATAGGAGGAACGTT | 1.02 | 0.846 | -0.384 | -1.31 | 0.577 | 0.126 | -0.567 | 0.528 | -0.0442 | 3 | 1.98 | 2.25 | 3.33 | -0.0428 | 1.14 | 1.68 | 0.525 | 0.304 | 0.207 |
| TCGAGTAGGTTAGTCGGGACATTCAGCCAACATA | 1.85 | 1.48 | -0.367 | -1.31 | -0.431 | -0.161 | -0.242 | 0.166 | -0.452 | 0.165 | 0.0324 | -0.106 | 0.0152 | 0.327 | 0.107 | 1.39 | 0.328 | 1.19 | 0.0666 |
| TCTCGGAGGACACGAAAGGTCAGACCTCGACATC | 1.73 | 1.54 | 0.0109 | -0.512 | 2.48 | 4.1 | 0.547 | 4.15 | 1.09 | 4.28 | 4.65 | 4.84 | 5.27 | 1.39 | 4.1 | 3.73 | 1.55 | 3.52 | 1.14 |
| TCTTGTAGATCAATAGCGGTTAAGAAAGTGCGCT | 1.73 | 0.605 | -0.463 | 0.835 | 0.226 | 0.449 | 0.123 | 0.439 | 0.667 | -0.0234 | -0.0533 | 0.105 | -0.0407 | 0.457 | 0.288 | 0.011 | -0.478 | 0.46 | 0.0262 |

From the supplement of paper PMC6555819
